# Assay results taken from PubChem BioAssay (NCATS).
# Records with an inconclusive call do not appear. Entries that show only a call come without a potency. Active and inactive are the calls of the source. Calls follow the shape of the dose curve; as a rule, active = well fitted inhibition curve with a large enough effect; inconclusive = small, poorly fitted or top-dose-only effect; inactive = flat fitted curve, though single readings scatter. Where a SMILES comes first, the peptide text is derived from it. Bridges are numbered along the chain shown (N, C = ends). [ ]: non-standard residue; d: D form. The star is where a group is joined. X2 = CC[C@H](C)CCCCC(=O)*; Dab = NCC[C@H](N)C(=O)O
# Tested on: astro (control astrocytes)
# Assay: Drug repurposing screens with cells derived from glioblastoma tumor samples (AID 1345199); also: nearly all actives have a fitted effect of over 40% in size
# Conditions: viability, ATP luminescence, 48 h; series mostly up to 45.9 µM
# Protocol: CD133+ cells were isolated from GBM patient biopsies and cultured as neurospheres. Neurospheres from four patients were used to screen the NCATS pharmaceutical collection (NPC) library of approved drugs and bioactive compounds. […] The neurospheres were incubated with drugs for 48 hours in 1536-well format, then assayed with an ATP content cell viability assay. […] These hits were cherry picked to confirm activity in the four original GBM lines screened plus three other slower growing GMB lines (unable to yield enough cells for a full primary screen). Variable activities of the confirmed primary hits in the different GBM patient lines were observed. The patient line 206 responded to the greatest number of compounds and line 923 responded to the least amount of active compounds.
# Potency is read from the fitted curve at half-maximal effect.
row,Structure (SMILES),Potency
1,CCCCCCCCCCCCCCCC(=O)OC/C=C(C)/C=C/C=C(C)/C=C/C1=C(C)CCCC1(C)C,inactive
2,CCCCCCCC/C=C\CCCCCCCC(=O)OC[C@@H](O)[C@H]1OC[C@H](O)[C@H]1O,inactive
3,C/C=C(/CC[C@@H](C)[C@H]1CC[C@H]2C3=CC[C@H]4[C@H](C)[C@@H](O)CC[C@]4(C)[C@H]3CC[C@]12C)C(C)C,inactive
4,C[C@H](CSC(=O)c1ccccc1)C(=O)N1C[C@@H](Sc2ccccc2)C[C@H]1C(=O)O,inactive
5,CC1(C)C2CC[C@]3(C)[C@H](C(=O)C=C4[C@@H]5C[C@@](C)(C(=O)O)CC[C@]5(C)CC[C@]43C)[C@@]2(C)CC[C@@H]1O[C@H]1O[C@H](C(=O)O)[C@@H](O)[C@H](O)[C@H]1O[C@@H]1O[C@H](C(=O)O)[C@@H](O)[C@H](O)[C@H]1O (stereo not given in full),inactive
6,Cn1nnnc1SCC1=C(C(=O)O)N2C(=O)[C@@H](NC(=O)[C@H](OC=O)c3ccccc3)[C@H]2SC1,inactive
7,NCCCC[C@H](NC(=O)[C@@H]1CCCN1C(=O)[C@@H]1CSSC[C@H](N)C(=O)N[C@@H](Cc2ccccc2)C(=O)N[C@@H](Cc2ccccc2)C(=O)N[C@@H](CCC(N)=O)C(=O)N[C@@H](CC(N)=O)C(=O)N1)C(=O)NCC(N)=O,inactive
8,CCCCOC(=O)C(=O)Nc1cccc(-c2nn[nH]n2)c1,inactive
9,CCCN(CC)C(CC)C(=O)Nc1c(C)cccc1C (stereo not given),inactive
10,CO/N=C(\C(=O)N[C@@H]1C(=O)N2C(C(=O)OCOC(=O)C(C)(C)C)=C(/C=C\c3scnc3C)CS[C@H]12)c1csc(N)n1,inactive
11,COc1ccc(CCNCC(O)COc2cccc(C)c2)cc1OC (stereo not given),inactive
12,CCN(CC)c1ccc(N=Nc2ccc(S(=O)(=O)N(C)C)cc2)c(S(=O)(=O)NCC[n+]2ccccc2)c1,inactive
13,CCOC(=O)COc1ccc2c(=O)cc(-c3ccccc3)oc2c1,inactive
14,O=S(=O)(O)Oc1ccc(C(c2ccc(OS(=O)(=O)O)cc2)c2ccccn2)cc1,inactive
15,NCCCC[C@H](NC(=O)[C@@H]1CCCN1C(=O)[C@@H]1CSSC[C@H](N)C(=O)N[C@@H](Cc2ccc(O)cc2)C(=O)N[C@@H](Cc2ccccc2)C(=O)N[C@@H](CCC(N)=O)C(=O)N[C@@H](CC(N)=O)C(=O)N1)C(=O)NCC(N)=O,inactive
16,CCN(CC)c1ccc(C(=C2C=CC(=[N+](CC)CC)C=C2)c2ccccc2)cc1,2 µM (active)
17,C[C@H](/C=C/[C@H](C)C(C)(C)O)[C@H]1CC[C@H]2/C(=C/C=C3C[C@@H](O)C[C@H](O)C3)CCC[C@]12C,inactive
18,CC(CC(c1ccccc1)c1ccccc1)NC(C)(C)C (stereo not given),inactive
19,C=CCNC1=C2C[C@@H](C)C[C@H](OC)[C@H](O)[C@@H](C)/C=C(\C)[C@H](OC(N)=O)[C@@H](OC)/C=C\C=C(/C)C(=O)NC(=CC1=O)C2=O,1.26 µM (active)
20,CCCCc1cc2c(=O)c(C(=O)OC)c[nH]c2cc1OCc1ccccc1,inactive

row,Structure (SMILES),Potency
1,COc1ccc(C2NC(=S)N3C(c4ccc(OC)c(OC)c4)NC(=S)N23)cc1OC (stereo not given),inactive
2,c1cnc2cc3c(cc2n1)[C@@H]1CNC[C@H]3C1,inactive
3,CC[C@H](C)CCCCC(=O)N[C@@H](CCN)C(=O)N[C@H](C(=O)N[C@@H](CCN)C(=O)N[C@H]1CCNC(=O)[C@H]([C@@H](C)O)NC(=O)[C@H](CCN)NC(=O)[C@H](CCN)NC(=O)[C@H](CC(C)C)NC(=O)[C@@H](CC(C)C)NC(=O)[C@H](CCN)NC1=O)[C@@H](C)O (X2-[Dab]T[Dab][Dab][Dab][dL]L[Dab][Dab]T; lactam 4-C),inactive
4,CC#CCC(C)[C@H](O)/C=C/[C@@H]1[C@H]2C/C(=C/CCCC(=O)O)C[C@H]2C[C@H]1O (stereo not given in full),inactive
5,COC(C)=O,inactive
6,CC1=C(C(=O)OCCN(Cc2ccccc2)c2ccccc2)C(c2cccc([N+](=O)[O-])c2)C(P2(=O)OCC(C)(C)CO2)=C(C)N1 (stereo not given),inactive
7,CCOC(=O)COc1ccc2c(C)c(CCN(CC)CC)c(=O)oc2c1,inactive
8,O=C[C@H](O)[C@@H](O)[C@H](O[C@H]1O[C@H](CO)[C@@H](O[C@H]2O[C@H](CO)[C@@H](O)[C@H](O)[C@H]2O)[C@H](O)[C@H]1O)[C@H](O)CO,inactive
9,CCCCCCCCCCCCCCCC(=O)OCCC1CCN(CCCN2c3ccccc3Sc3ccc(S(=O)(=O)N(C)C)cc32)CC1,inactive
10,CN1CC(O)c2cc(N=NC(N)=O)c(O)cc21 (stereo not given),inactive
11,O=c1[nH]cnc2[nH]cc(CN3CCCCC3)c12,inactive
12,CCCCC(=O)O,inactive
13,CC#CCC(C)[C@H](O)/C=C/[C@@H]1[C@H]2c3cccc(CCCC(=O)O)c3O[C@H]2C[C@H]1O (stereo not given in full),inactive
14,CCCC1([C@H](O)C/C=C/[C@H]2[C@H](O)CC(=O)[C@@H]2CCCCCCC(=O)OC)CCC1,inactive
15,CC(=O)OCC(=O)[C@@]1(O)[C@H](C)C[C@H]2[C@@H]3C[C@H](F)C4=CC(=O)C=C[C@]4(C)[C@H]3[C@@H](O)C[C@@]21C,inactive
16,C[C@H]1C[C@@H]2[C@H]([C@@H](O)C[C@@]3(C)[C@H]2CC[C@]3(O)C(=O)COC(=O)CCC(=O)O)[C@@]2(C)C=CC(=O)C=C12,inactive
17,CC1(C)S[C@@H]2[C@H](NC(=O)C(C(=O)Oc3ccc4c(c3)CCC4)c3ccccc3)C(=O)N2[C@H]1C(=O)O (stereo not given in full),inactive
18,O=S(O)CO,inactive
19,Cc1[nH]cnc1C[C@H]1CCc2c(C)c3ccccc3n2C1=O,inactive
20,O=C(O)[C@@H](O)[C@H](O)[C@H](O)[C@@H](O)C(=O)O (tested in a mixture with another compound),inactive
